# KLK7 zymogen act: proKLK7 zymogen activators, primary screen, biochemical, fluorescence intensity; Kallikrein-7 (Homo sapiens), P49862; purified proKLK7, EDANS-DABCYL substrate fluorescence; 100% is mature enzyme control, 0% vehicle; activation, % at 7 µM; actives 0.9% (n = 370,000); AID 652039, 2013;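 active = activation above the mean of all tested compounds plus 3 SD, computed per campaign excluding outliers beyond control limits, cut at about 13% in these data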
# PLCg1 inh: PLC-gamma1 enzyme inhibitors, primary screen, biochemical, fluorescence, purified enzyme | inhibition, % at 12.2 µM | fluorogenic substrate | 1-phosphatidylinositol 4,5-bisphosphate phosphodiesterase gamma-1 (Homo sapiens), P19174 | actives 0.84% (n = 370,000); in the data active = inhibition above about 9.5%
# ADAM10 inh: human ADAM10 inhibitors, primary screen, biochemical, QFRET, HTS. recombinant ADAM10, EDANS/DABCYL FRET peptide cleavage, 3 h. actives 0.62% (n = 370,000). inhibition, % at 7 µM. Disintegrin and metalloproteinase domain-containing protein 10 (Homo sapiens), O14672;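 active = inhibition above a per-campaign cutoff equal to the mean of compounds falling between control-based bounds plus 3 SD, cut at about 20% in these data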;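 note: 0% = DMSO wells while the 100% control is not disclosed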
# PLC-beta3 inh: human PLC-beta3 inhibitors, primary screen, biochemical, fluorescence; Purified PLC-beta3, fluorogenic substrate; inhibition, % at 12.2 µM; actives 0.18% (n = 370,000);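 note: 0% = median of compound wells on plate and 100% = full blocker control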
# Target sequence (Q01970 whole entry, looked up): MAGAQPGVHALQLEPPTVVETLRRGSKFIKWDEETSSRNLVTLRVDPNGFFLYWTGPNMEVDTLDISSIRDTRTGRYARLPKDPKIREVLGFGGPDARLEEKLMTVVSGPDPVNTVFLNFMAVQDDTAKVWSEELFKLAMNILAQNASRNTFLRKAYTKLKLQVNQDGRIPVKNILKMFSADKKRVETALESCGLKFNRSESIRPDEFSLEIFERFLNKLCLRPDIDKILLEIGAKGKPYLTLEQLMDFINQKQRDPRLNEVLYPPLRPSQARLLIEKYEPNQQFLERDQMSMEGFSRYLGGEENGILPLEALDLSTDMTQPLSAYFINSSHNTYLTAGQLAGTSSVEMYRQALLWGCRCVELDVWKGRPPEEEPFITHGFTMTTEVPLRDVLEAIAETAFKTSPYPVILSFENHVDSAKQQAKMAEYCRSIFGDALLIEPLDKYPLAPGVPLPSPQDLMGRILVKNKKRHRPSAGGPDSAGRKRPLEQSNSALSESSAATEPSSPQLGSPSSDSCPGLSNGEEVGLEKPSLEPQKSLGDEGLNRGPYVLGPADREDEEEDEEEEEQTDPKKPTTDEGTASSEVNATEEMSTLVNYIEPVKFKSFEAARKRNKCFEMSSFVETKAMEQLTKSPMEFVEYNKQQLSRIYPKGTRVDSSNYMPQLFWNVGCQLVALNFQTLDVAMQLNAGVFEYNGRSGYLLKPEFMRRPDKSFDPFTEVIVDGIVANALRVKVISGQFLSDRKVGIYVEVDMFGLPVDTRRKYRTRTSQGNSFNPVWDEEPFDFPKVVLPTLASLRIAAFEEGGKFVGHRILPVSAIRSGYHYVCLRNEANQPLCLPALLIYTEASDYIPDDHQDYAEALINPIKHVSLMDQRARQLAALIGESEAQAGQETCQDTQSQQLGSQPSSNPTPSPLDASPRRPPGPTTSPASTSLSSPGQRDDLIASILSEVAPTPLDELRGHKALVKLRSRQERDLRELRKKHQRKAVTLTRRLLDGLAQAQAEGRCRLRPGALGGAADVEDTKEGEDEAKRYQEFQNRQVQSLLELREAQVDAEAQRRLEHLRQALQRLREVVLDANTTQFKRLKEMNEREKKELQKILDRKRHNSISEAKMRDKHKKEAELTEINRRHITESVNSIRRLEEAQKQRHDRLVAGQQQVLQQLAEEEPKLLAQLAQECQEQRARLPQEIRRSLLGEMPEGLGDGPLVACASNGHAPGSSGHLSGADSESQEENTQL
# ADAM17 inh: ADAM17 inhibitors, primary screen, biochemical, QFRET | AID 720648, 2013 | actives 0.83% (n = 370,000) | recombinant ADAM17, EDANS/DABCYL FRET peptide cleavage | inhibition, % at 6.95 µM;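 active = inhibition above the mean of compounds lying between control limits plus 3 SD, set per campaign, cut at about 8.5% in these data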;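 note: 0% = DMSO-only wells as the low control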
# PLCgamma1 ctr: PLC-gamma1 enzyme inhibitors, counter-screen for PLC-beta3 inhibitor project, biochemical, fluorescence; AID 743258, 2014; shares compounds with PLCg1 inh; inhibition, % at 12.3 µM; actives 3.1% (n = 3,300); purified PLC-gamma1, fluorogenic substrate; in the data active = inhibition above about 9.5%
# PLCb3 confirm: PLC-beta3 inhibitor confirmation, biochemical, fluorescence, purified enzyme | shares compounds with PLCg1 inh | fluorogenic substrate fluorescence | inhibition, % at 12.3 µM | actives 1% (n = 3,300) | AID 743261, 2014
# The depositor's hits bear a star; . = not tested or not shown. In the library only some 2.9% were active in any assay of this set; here they are far more common. Cut-off read from the data, not from the text of the source, unless noted: active = inhibition above about 11%; inactive = the rest.
SMILES,KLK7 zymogen act,PLCg1 inh,ADAM10 inh,PLC-beta3 inh,ADAM17 inh,PLCgamma1 ctr,PLCb3 confirm
Cn1c(=O)cc(C(=O)N/N=C/c2ccc(F)cc2)[nH]c1=O,0,9.6*,-5,-6,-6,-5,-8
Cc1ccc(CNC(=O)CCn2nc(-c3ccc(Cl)cc3)ccc2=O)cc1,0,1,-3,-1,-3,.,.
NCCCC[C@@H](C(=O)N1CCNCC1)n1cc([C@@H](N)CO)nn1,0,5,5,12*,-1,-7,-4
COc1cc2cnc(-c3ccccc3)c(C(=O)c3ccc(F)cc3)c2cc1OC,0,0,6,-3,1,.,.
Cc1ccc(NC(CC(=O)c2ccccc2)c2ccc(F)cc2)cc1 (stereo unspecified),0,1,2,0,-2,.,.
CC(=NOC(=O)c1ccc(Cl)cc1)c1nccs1,0,16*,3,7,5,-8,-5
CC1(C)CC(=O)c2cnc(NC(=O)CSc3nc4ccccc4o3)nc2C1,0,4,5,5,0,.,.
CNc1nc(C)nc(N/N=C/c2ccccc2)n1,0,11*,0,7,3,-2,-3
Cn1c(=O)[nH]c(=O)c2c1nc(SCCN1CCOCC1)n2Cc1ccccc1,0,-1,-3,1,-4,.,.
O=C(CC(=O)N/N=C/c1ccc(O)cc1)N/N=C/c1ccc(O)cc1,-2,12*,-2,-1,0,-5,-2
CC[C@H]1C=C[C@@H](C(=O)NS(=O)(=O)c2ccc(C)cc2)N(C(C)=O)C1,0,41*,-24,-15,-5,38*,-15
O=C(Cn1cc(C(=O)c2ccco2)c2ccccc21)NC1CC1,0,-10,2,-11,0,.,.
COc1ccc(/C=N/NC2=NCCCCC2)cc1,0,10*,5,1,-2,-2,1
CCOc1cccc(N(C(=O)C2COc3ccccc3O2)C(C(=O)NC2CCCCC2)c2ccc(O)cc2)c1 (stereo unspecified),0,8,14,11*,5,-3,0
O=C(NCC(c1cccs1)N1CCOCC1)c1cn(-c2ccccc2)nc1-c1ccc(F)cc1 (stereo unspecified),0,1,-4,-4,-1,.,.
COc1cccc(CNc2nc(NCC3CC3)nc3ccsc23)c1OC,0,10.0*,-26,6,0,-5,-2
COc1ccc(-n2nnnc2C(CCc2ccccc2)N2CCN(C/C=C/c3ccccc3)CC2)cc1 (stereo unspecified),0,-1,6,-4,6,.,.
CCOc1ccc(NC(=O)c2cccc(NC(=O)c3ccccc3)c2)cc1,-1,11*,4,-5,5,-5,-1
O=C(c1nnsc1S(=O)(=O)c1ccc(Cl)cc1)N1CCOCC1,0,18*,9,7,-1,9,0
Cn1c(=O)[nH]c(=O)c2c1nc(N1CCCCCC1)n2CCOc1ccccc1,0,11*,-8,-8,0,-4,-1
c1coc(CN2CN=C(Nc3nc4ccccc4s3)NC2)c1,0,9.7*,-2,3,3,1,3
O=C1C=C(O)c2c(O)cc(O)c(O)c2C1=O,0,31*,-9,15*,1,6,1
O=C(NC(C(=O)c1ccccc1)n1cnccc1=O)c1ccccc1 (stereo unspecified),0,11*,2,3,1,-2,3
COc1ccccc1N1CCN(C(=O)CN(C)S(=O)(=O)c2ccc(C)cc2)CC1,0,2,6,2,-1,.,.
CC(=O)c1ccc(N(C(=O)c2csnn2)C(C(=O)NC2CCCC2)c2ccccc2)cc1 (stereo unspecified),0,11*,2,3,4,-4,1
SMILES,KLK7 zymogen act,PLCg1 inh,ADAM10 inh,PLC-beta3 inh,ADAM17 inh,PLCgamma1 ctr,PLCb3 confirm
CCCn1c(N2CCC(Cc3ccccc3)CC2)nc2c1c(=O)[nH]c(=O)n2C,0,12*,2,4,3,0,-2
COc1ccc(S(=O)(=O)N2CCC(C(=O)NC3CCCC3)CC2)cc1OC,-1,3,3,-2,0,.,.
O=C(NN(C(=O)c1ccccc1)c1ccccc1)c1ccccc1,0,9,9,-2,1,.,.
COc1ccc(/C=N/Nc2nnc(C)n2N)cc1OC(C)=O,1,11*,9,0,-1,-8,-2
CCc1ccccc1NNC(=O)CCc1ccccc1,1,2,3,-2,-4,.,.
CCN(CC)S(=O)(=O)c1ccc(/C=C/C(=O)Nc2ccccc2N2CCOCC2)cc1,1,9.6*,12,-2,6,4,-7
O=C(Nc1ccncc1)c1cccc(S(=O)(=O)N2CCOCC2)c1,0,1,-8,-5,1,.,.
CC(C)N1C(=O)/C(=C/c2nc3ccccc3c(=O)n2-c2ccccc2)c2ccccc21,0,0,4,-1,-2,.,.
COc1ccc(C(=O)N2CCC(O)(c3ccc(F)cc3)CC2)cc1OC,-2,10*,8,4,1,-5,-3
NS(=O)(=O)c1cccc(NC(=O)CCSc2ccccc2Cl)c1,0,1,-9,-3,-1,.,.
CC1(c2cc(F)ccc2F)NC(=O)N(CC(=O)Nc2cccc(S(=O)(=O)N3CCCC3)c2)C1=O (stereo unspecified),1,0,2,-2,2,.,.
COc1ccc(NC(C)=O)cc1NC(=O)CN1CCN(S(=O)(=O)c2ccc(C(C)C)cc2)CC1,-1,-2,2,2,-7,.,.
CC1=C(C(=O)Nc2ccccn2)C(c2ccc(Br)cc2)NC(=S)N1 (stereo unspecified),0,15*,-11,5,3,-2,-2
COc1ccc(CNC(=O)C(C)Cc2ccccc2)cc1O (stereo unspecified),0,12*,14,7,7,-5,-3
